In PubChem BioAssay AID1159580 (chemical genetic matrix, 2015):
Where “and” joins values, the source holds several entries; their conditions need not be identical. Equal values may be shown once. Out of some 5,500 compounds screened, about 2,000 (36%) were called active. About 18% were inconclusive and are not listed. No stated cut-off is given here; in the data, active means normalized growth mostly below about 0.91 (no sharp cut-off); inconclusive means no clear call, values can overlap the other calls; inactive means mostly above about 0.92. This is one part of the list.

Assay: chemical genetic growth profiling, strain panel (AID 1159580);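 further: tested at 20 µM; growth read once vehicle control cultures reached saturation at 30 °C; 1 = growth at the plate median or of vehicle wells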
Settings: S. cerevisiae deletion strains, growth OD

Measured: normalized growth

O=c1c(O)c(-c2ccccc2)oc2ccccc12
0.991 (inactive) and 0.591 (active): locus YHR030C, strain SLT2, stronger effect = lower value
active: locus YAL021C, strain ccr4, stronger effect = lower value 0.424 | locus YAL026C, strain drs2, stronger effect = lower value 0.17 | locus YAL030W, strain snc1, stronger effect = lower value 0.68 | locus YBL061C, strain skt5, stronger effect = lower value 0.578 | locus YBR009C, strain hhf1, stronger effect = lower value 0.61 | locus YBR023C, strain chs3, stronger effect = lower value 0.363 | locus YBR171W, strain sec66, stronger effect = lower value 0.815 | locus YBR231C, strain swc5, stronger effect = lower value 0.418 | locus YBR279W, strain paf1, stronger effect = lower value 0.447 | locus YCL011C, strain gbp2, stronger effect = lower value 0.51 | locus YCL016C, strain dcc1, stronger effect = lower value 0.628 | locus YCL061C, strain MRC1, stronger effect = lower value 0.527 | locus YCL069W, strain vba3, stronger effect = lower value 0.47 | locus YCR088W, strain abp1, stronger effect = lower value 0.654 | locus YDL005C, strain med2, stronger effect = lower value 0.855 | locus YDL040C, strain nat1, stronger effect = lower value 0.794 | locus YDR001C, strain nth1, stronger effect = lower value 0.651 | locus YDR069C, strain doa4, stronger effect = lower value 0.302 | locus YDR137W, strain rgp1, stronger effect = lower value 0.363 | locus YDR195W, strain ref2 1.17 [resistant] | locus YDR297W, strain sur2, stronger effect = lower value 0.709 | locus YDR334W, strain swr1, stronger effect = lower value 0.347 | locus YDR335W, strain msn5, stronger effect = lower value 0.608 | locus YDR392W, strain spt3, stronger effect = lower value 0.135 | locus YEL003W, strain gim4, stronger effect = lower value 0.595 | locus YEL037C, strain rad23, stronger effect = lower value 0.465 | locus YEL061C, strain CIN8 (second series), stronger effect = lower value 0.592 | locus YER015W, strain faa2, stronger effect = lower value 0.455 | locus YER016W, strain bim1, stronger effect = lower value 0.81 | locus YER111C, strain swi4, stronger effect = lower value 0.71 | locus YER155C, strain BEM2 (second series), stronger effect = lower value 0.602 | locus YFR010W, strain ubp6, stronger effect = lower value 0.291 | locus YGL167C, strain pmr1, stronger effect = lower value 0.834 | locus YGL173C, strain kem1, stronger effect = lower value 0.271 | locus YGL227W, strain vid30, stronger effect = lower value 0.771 | locus YGL240W, strain doc1, stronger effect = lower value 0.643 | locus YGL253W, strain hxk2, stronger effect = lower value 0.356 | locus YHR013C, strain ard1, stronger effect = lower value 0.219 | locus YHR027C, strain rpn1, stronger effect = lower value 0.268 | locus YHR079C, strain IRE1, stronger effect = lower value 0.812 | locus YHR142W, strain chs7, stronger effect = lower value 0.294 | locus YJL092W, strain hpr5, stronger effect = lower value 0.545 | locus YJL095W, strain BCK1 (second series), stronger effect = lower value 0.453 | locus YJL115W, strain asf1, stronger effect = lower value 0.616 | locus YJL129C, strain trk1, stronger effect = lower value 0.77 | locus YJL154C, strain vps35, stronger effect = lower value 0.752 | locus YJL164C, strain tpk1, stronger effect = lower value 0.333 | locus YJL166W, strain qcr8, stronger effect = lower value 0.355 | locus YJL187C, strain SWE1, stronger effect = lower value 0.758 | locus YJR066W, strain TOR1, stronger effect = lower value 0.766 | locus YKL160W, strain elf1, stronger effect = lower value 0.678 | locus YKR026C, strain gcn3, stronger effect = lower value 0.777 | locus YKR091W, strain srl3, stronger effect = lower value 0.82 | locus YLL001W, strain dnm1, stronger effect = lower value 0.512 | locus YLL026W, stronger effect = lower value 0.354 | locus YLL041C, strain sdh2, stronger effect = lower value 0.872 | locus YLR027C, strain aat2, stronger effect = lower value 0.681 | locus YLR113W, strain HOG1, stronger effect = lower value 0.851 | locus YLR221C, strain rsa3, stronger effect = lower value 0.612 | locus YLR258W, strain gsy2, stronger effect = lower value 0.655 | locus YLR262C, strain YPT6 (second series), stronger effect = lower value 0.228 | locus YLR320W, strain mms22, stronger effect = lower value 0.503 | locus YLR342W, strain FKS1, stronger effect = lower value 0.513 | locus YLR357W, strain rsc2, stronger effect = lower value 0.584 | locus YLR370C, strain arc18, stronger effect = lower value 0.364 | locus YLR384C, strain iki3, stronger effect = lower value 0.877 | locus YML120C, strain ndi1, stronger effect = lower value 0.844 | locus YMR058W, strain fet3, stronger effect = lower value 0.0896 | locus YMR129W, stronger effect = lower value 0.872 | locus YMR205C, strain PFK2, stronger effect = lower value 0.506 | locus YMR231W, strain pep5, stronger effect = lower value 0.128 | locus YNL071W, strain lat1, stronger effect = lower value 0.301 | locus YNL183C, strain NPR1, stronger effect = lower value 0.8 | locus YNL209W, strain ssb2, stronger effect = lower value 0.159 | locus YNL248C, strain rpa49, stronger effect = lower value 0.567 | locus YNL322C, strain KRE1 (second series), stronger effect = lower value 0.851 | locus YNR049C, strain mso1, stronger effect = lower value 0.616 | locus YOR001W, strain rrp6, stronger effect = lower value 0.805 | locus YOR070C, strain gyp1, stronger effect = lower value 0.561 | locus YOR080W, strain dia2, stronger effect = lower value 0.689 | locus YOR083W, strain WHI5, stronger effect = lower value 0.565 | locus YOR106W, strain vam3, stronger effect = lower value 0.163 | locus YOR231W, strain MKK1, stronger effect = lower value 0.834 | locus YOR265W, strain rbl2, stronger effect = lower value 0.467 | locus YOR270C, strain vph1, stronger effect = lower value 0.16 | locus YOR290C, strain snf2, stronger effect = lower value 0.589 | locus YPL051W, strain arl3, stronger effect = lower value 0.262 | locus YPL078C, strain atp4, stronger effect = lower value 0.553 | locus YPL106C, strain sse1, stronger effect = lower value 0.676 | locus YPL240C, strain hsp82, stronger effect = lower value 0.762
inactive: locus YAL013W, strain DEP1, stronger effect = lower value 0.993 | locus YBR021W, strain FUR4, stronger effect = lower value 1.01 | locus YBR229C, strain ROT2, stronger effect = lower value 0.963 | locus YCL029C, strain bik1, stronger effect = lower value 0.983 | locus YDL035C, strain GPR1, stronger effect = lower value 0.985 | locus YDL074C, strain BRE1, stronger effect = lower value 1.01 | locus YDL101C, strain DUN1, stronger effect = lower value 0.997 | locus YDL185W, strain tfp1, stronger effect = lower value 0.974 | locus YDL192W, strain arf1, stronger effect = lower value 1 | locus YDR101C, strain arx1, stronger effect = lower value 1.03 | locus YDR150W, strain NUM1, stronger effect = lower value 0.993 | locus YDR159W, strain sac3, stronger effect = lower value 0.929 | locus YDR162C, strain NBP2, stronger effect = lower value 0.981 | locus YDR318W, strain mcm21, stronger effect = lower value 0.963 | locus YDR388W, stronger effect = lower value 0.994 | locus YDR502C, strain sam2, stronger effect = lower value 1.01 | locus YEL061C, strain CIN8, stronger effect = lower value 0.984 | locus YER110C, stronger effect = lower value 0.987 | locus YER155C, strain BEM2, stronger effect = lower value 0.999 | locus YER167W, strain BCK2, stronger effect = lower value 0.99 | locus YGL078C, strain dbp3, stronger effect = lower value 0.991 | locus YGL086W, strain mad1, stronger effect = lower value 1.04 | locus YGL248W, strain PDE1, stronger effect = lower value 0.986 | locus YGR078C, strain PAC10, stronger effect = lower value 0.991 | locus YGR135W, strain pre9, stronger effect = lower value 0.977 | locus YGR229C, strain SMI1, stronger effect = lower value 0.998 | locus YGR252W, strain gcn5, stronger effect = lower value 0.947 | locus YHR079C, strain IRE1 (second series), stronger effect = lower value 0.993 | locus YHR094C, strain hxt1, stronger effect = lower value 0.975 | locus YHR129C, strain ARP1, stronger effect = lower value 0.982 | locus YHR200W, strain rpn10, stronger effect = lower value 0.992 | locus YIL066C, strain RNR3, stronger effect = lower value 0.978 | locus YIL073C, strain SPO22, stronger effect = lower value 0.996 | locus YIL125W, strain kgd1, stronger effect = lower value 0.999 | locus YIR030C, strain dcg1, stronger effect = lower value 0.998 | locus YJL134W, strain LCB3, stronger effect = lower value 0.986 | locus YJL168C, strain set2, stronger effect = lower value 0.994 | locus YJL187C, strain SWE1 (second series), stronger effect = lower value 1.01 | locus YJR043C, strain POL32, stronger effect = lower value 0.981 | locus YJR075W, strain HOC1, stronger effect = lower value 0.982 | locus YKL009W, strain mrt4, stronger effect = lower value 0.988 | locus YKL068W, stronger effect = lower value 0.988 | locus YKL085W, strain MDH1 (second series), stronger effect = lower value 0.994 | locus YKL085W, strain MDH1, stronger effect = lower value 0.994 | locus YKR001C, strain vps1, stronger effect = lower value 1.02 | locus YLR039C, strain RIC1, stronger effect = lower value 1.01 | locus YLR058C, strain SHM2, stronger effect = lower value 0.977 | locus YLR102C, strain apc9, stronger effect = lower value 0.997 | locus YLR262C, strain YPT6, stronger effect = lower value 1 | locus YLR268W, strain sec22, stronger effect = lower value 1.03 | locus YLR330W, strain CHS5, stronger effect = lower value 0.997 | locus YLR342W, strain FKS1 (second series), stronger effect = lower value 1.01 | locus YLR371W, strain rom2, stronger effect = lower value 0.974 | locus YLR418C, strain cdc73, stronger effect = lower value 0.97 | locus YML016C, strain PPZ1, stronger effect = lower value 1 | locus YML032C, strain rad52, stronger effect = lower value 0.956 | locus YML124C, strain tub3, stronger effect = lower value 0.988 | locus YMR078C, strain ctf18, stronger effect = lower value 0.996 | locus YMR125W, strain sto1, stronger effect = lower value 0.933 | locus YMR223W, strain ubp8, stronger effect = lower value 0.965 | locus YMR307W, strain GAS1, stronger effect = lower value 0.963 | locus YNL067W, strain RPL9B, stronger effect = lower value 0.994 | locus YNL128W, strain TEP1, stronger effect = lower value 0.966 | locus YNL233W, strain BNI4, stronger effect = lower value 1.02 | locus YNL250W, strain rad50, stronger effect = lower value 0.975 | locus YNL271C, strain bni1, stronger effect = lower value 0.993 | locus YNL298W, strain CLA4, stronger effect = lower value 0.996 | locus YNL307C, strain MCK1, stronger effect = lower value 0.995 | locus YNR052C, strain pop2, stronger effect = lower value 0.959 | locus YOL006C, strain TOP1, stronger effect = lower value 1.06 | locus YOL012C, strain htz1 0.87 | locus YOL147C, strain pex11, stronger effect = lower value 0.996 | locus YOR061W, strain CKA2, stronger effect = lower value 0.966 | locus YOR069W, strain VPS5, stronger effect = lower value 0.999 | locus YOR136W, strain idh2, stronger effect = lower value 0.991 | locus YOR144C, strain elg1, stronger effect = lower value 0.982 | locus YOR184W, strain ser1, stronger effect = lower value 0.988 | locus YOR316C, strain cot1, stronger effect = lower value 0.986 | locus YPL256C, strain CLN2, stronger effect = lower value 0.886 | locus YPR119W, strain clb2, stronger effect = lower value 0.992 | locus YPR141C, strain kar3, stronger effect = lower value 0.993 | locus YPR163C, strain tif3, stronger effect = lower value 0.984 | locus YPR167C, strain met16, stronger effect = lower value 0.978 | strain wtn01, stronger effect = lower value 1.05
0.983 (inactive) and 0.617 (active): locus YJL095W, strain BCK1, stronger effect = lower value
